IL1B secr inh: inhibitors of inflammasome signaling (IL-1 beta secretion). THP-1 LPS/ATP IL-1B secretion, AlphaLISA, 16 h; hits give low values. activity change, % at 57.5 µM. 4.7% of 360,000 active; in the data active = activity change below about -50%; inconclusive = mostly about -30% to -49%; note: % is set by controls: 0 for no effect and ±100 for the full control effect
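Secreted IL-1B measured by AlphaLISA bead assay after 16 h compound exposure of THP-1 cells; compounds (final up to 57.5 uM) added 1 h before LPS (250 ng/mL) and ATP (1.25 mM) stimulation; lower signal means less secretion.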
DT40 TDP1 no CPT: qHTS for Inhibitors of human tyrosyl-DNA phosphodiesterase 1 (TDP1): qHTS in cells in absence of CPT. DT40 Tdp1-/- hTDP1 cells, no CPT, ATP luminescence, 48 h. Potency, µM (highest dose often 46.2 µM), without a hit: at the top dose activity change, negative = growth inhibition, usual class: inhibitors. 15% of 420,000 active; note: potency is the fitted concentration of half-maximal effect; % is set by controls: 0 for no effect and ±100 for the full control effect; nearly all actives have a fitted effect of over 55% in size
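Growth of hTDP1-complemented DT40 Tdp1-knockout cells is measured by ATP luminescence after at least 48 hr compound exposure at 37 °C, with DMSO substituting for the 20 nM CPT used in the parallel screen.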
HepG2 viability: counter-screen for TGF-b inhibitors: cytotoxicity in HepG2 cells | HepG2 CAGA-GFP viability, ATP luminescence, 18 h | Potency, µM (titrated, usually from 46.1 µM), for the others: at the top dose activity change, negative = cytotoxicity, actives largely listed as cytotoxic | 0.76% of 410,000 active | AID 588856; note: potency is the fitted concentration of half-maximal effect
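HepG2 CAGA-GFP cells (1000/well, DMEM with 1% FBS) received compound, then TGF-beta at 500 pg/mL final, and were incubated 18 hours at 37 degrees C. Viability was read by CellTiter-Glo luminescence. Media-only wells were set as complete cell-killing and DMSO as no toxicity.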
DT40 TDP1 CPT: growth inhibition of DT40 Tdp1-/-;hTDP1 cells with camptothecin (screen for TDP1 inhibitors) | chicken DT40 Tdp1-/-;hTDP1 cells + 20 nM CPT, ATP luminescence, 48 h | Potency, µM (highest dose often 46.2 µM), for the others: top-dose activity change, negative = growth inhibition, actives largely listed as inhibitors | 12% of 420,000 active; note: potency is the fitted concentration of half-maximal effect; % is set by controls: 0 for no effect and ±100 for the full control effect; nearly all actives have a fitted effect of over 55% in size
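Chicken DT40 Tdp1-/- cells complemented with human TDP1, 400 cells/well, exposed to compounds plus 20 nM camptothecin for at least 48 h at 37 C; viability read as ATP content by CellTiter-Glo luminescence.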
TGFb inhibitor: TGF-b pathway inhibition; HepG2 CAGA-GFP TGF-b/SMAD3 reporter, GFP fluorescence, 18 h; TGF-beta stimulated, 500 pg/mL final; Potency, µM (highest dose often 46.1 µM), for the others: top-dose activity, negative = inhibition, actives largely listed as inhibitors; 1.2% of 410,000 active; AID 588855; note: potency is the fitted concentration of half-maximal effect; % is set by controls: 0 for no effect and ±100 for the full control effect; nearly all actives have a fitted effect of over 65% in size
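GFP signal (ex488/em500-530) from TGF-beta-stimulated HEPG2 CAGA-GFP cells, 500 pg/mL final, 18 h at 37 degrees C in DMEM plus 1% FBS, normalized to unstimulated and DMSO-stimulated controls.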
S-ASM inh: human S-ASM enzyme inhibition. 0.006% of 340,000 active. P17405. placental ASM, HMU-PC fluorogenic substrate, 60 min. Potency, µM (doses to about 57.5 µM), for the others: top-dose activity change, negative = inhibition, most hits filed as inhibitors; note: potency is the fitted concentration of half-maximal effect
Target sequence (P17405 47-631 limits assumed): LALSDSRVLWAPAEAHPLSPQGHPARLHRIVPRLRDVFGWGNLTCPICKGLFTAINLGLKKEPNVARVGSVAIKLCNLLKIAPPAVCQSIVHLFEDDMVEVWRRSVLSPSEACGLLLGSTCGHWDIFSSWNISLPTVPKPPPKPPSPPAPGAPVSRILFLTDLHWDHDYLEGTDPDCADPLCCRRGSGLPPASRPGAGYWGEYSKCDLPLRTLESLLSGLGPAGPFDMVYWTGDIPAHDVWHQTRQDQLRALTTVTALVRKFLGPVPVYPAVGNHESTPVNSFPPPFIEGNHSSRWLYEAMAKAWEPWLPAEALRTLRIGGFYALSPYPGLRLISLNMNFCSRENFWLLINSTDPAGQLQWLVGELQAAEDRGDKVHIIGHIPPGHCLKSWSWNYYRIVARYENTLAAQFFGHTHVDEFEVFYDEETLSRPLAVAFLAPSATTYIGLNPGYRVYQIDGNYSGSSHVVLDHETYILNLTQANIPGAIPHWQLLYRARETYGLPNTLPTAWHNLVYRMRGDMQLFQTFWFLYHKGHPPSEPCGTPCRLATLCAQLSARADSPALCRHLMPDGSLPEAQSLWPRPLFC
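qHTS format. ASM enzyme prepared from human placenta hydrolyses the fluorogenic substrate HMU-PC0 (9 uM final) over 60 min at 37 °C after a 10 min compound preincubation.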
* = called active by the depositor; ? = inconclusive; . = not tested or not shown. Only some compounds are listed: those with a hit (about 19% of all), similar ones and a draw of the others. Unless noted, calls come from the whole dose curve; as a rule, active = well fitted curve in the direction sought with a large enough effect; inconclusive = small, poorly fitted or top-dose-only effect, or another doubt; inactive = no such curve, though single readings can be large; an effect the other way counts as inactive or inconclusive.

SMILES | IL1B secr inh | DT40 TDP1 no CPT | HepG2 viability | DT40 TDP1 CPT | TGFb inhibitor | S-ASM inh
O=C(NCCc1nnc2n1CCN(Cc1ccc(F)cc1)CC2)c1ccc(F)cc1 | . | -5% | . | 10% | . | .
Oc1ccc(/C=N/N2CCOCC2)c(O)c1O | -19 | 4.1µM* | -21% | 4.1µM* | -6% | -1%
CC/C(=C/c1ccccc1)c1cccc2[nH]c3c(OC)cccc3c12 | 4 | ? | -46% | 21µM* | ? | 1%
O=C(Nc1ccc(Cl)cn1)c1ccc([N+](=O)[O-])o1 | -226* | 15µM* | 18µM* | 2.3µM* | 11µM* | 112%
CCOC(=O)Cc1ccc(Nc2nc(NC)nc3ccsc23)cc1 | -12 | 18µM* | 0% | 21µM* | 6% | .
CCN(CC)S(=O)(=O)c1cccc(C(=O)N/N=C/c2ccc([N+](=O)[O-])o2)c1 | -89* | ? | -35% | 21µM* | ? | -2%
CC1(C)Cc2c(sc3nc(-c4cc5ccccc5o4)n(N)c(=O)c23)CO1 | -4 | 21µM* | -2% | ? | -2% | 105%
CCCNC(=O)C1(C)CCCN(CCOc2ccccc2)C1 (stereo not drawn) | -15 | ? | -5% | ? | 5% | .
O=C(O)CSc1nc(-c2ccccc2)nc2c1CCCC2 | 41 | 19% | -1% | -11% | 3% | 3%
C[C@@]12C(=O)N(Cc3ccccc3)CC(=O)N1[C@H]1c3cc(Cl)ccc3OC[C@@H]1[C@@H]2c1ccccc1 | -28 | 18µM* | -16% | ? | -4% | -1%
Cc1cccc(NS(=O)(=O)c2ccc(C(=O)NCC(c3ccccc3)N(C)C)cc2)c1C (stereo not drawn) | -6 | ? | -18% | 16µM* | 0% | 1%
Cc1ccc(S(=O)(=O)Nc2cccc3c2O[C@H](CN(C)C(=O)Nc2cccc4ccccc24)[C@H](C)CN([C@H](C)CO)C3=O)cc1 | ? | 21µM* | -86% | 21µM* | ? | -2%
CC(C)CCNC(=O)c1ccc2c(c1)N(Cc1ccccc1)C(=O)CS2=O (stereo not drawn) | -2 | ? | -28% | 21µM* | 0% | -2%
COc1ccc(NC(=O)CCCN(C)S(=O)(=O)c2ccc(C)cc2)cc1 | -6 | ? | -1% | ? | 0% | 3%
O=S(=O)(Nc1cccc(-n2cnnn2)c1)c1cc(Cl)ccc1Cl | 12 | -20% | -16% | -6% | 2% | -7%
O=S(=O)(c1ccccc1)N1CCC2(CCCN(c3cccc(-c4ccccc4)c3)C2)CC1 | . | -29% | . | 5% | . | .
COc1ccc(C(=O)N(Cc2nc(-c3ccc(C)cc3)no2)C2CCCCC2)cc1OC | -67* | ? | -28% | ? | ? | -19%
C[C@@H]1CN([C@@H](C)CO)C(=O)CCCn2nncc2CO[C@@H]1CN(C)C(=O)c1cc(-c2ccccc2)on1 | 49 | 12% | 3% | 2% | -2% | .
COc1ccc(C(c2c(NC(=O)c3ccco3)sc(C)c2C)N2CCOCC2)cc1 (stereo not drawn) | ? | ? | -1% | ? | 0% | -1%
Cc1cc(N2CCN(C)CC2)nc2ccc(NC(=S)NCCCN3CCc4ccccc4C3)cc12 | -92* | ? | -23% | ? | -6% | 112%
COc1ccccc1C(C(=O)NC1CCCC1)N(C(=O)c1csnn1)C1CC1 (stereo not drawn) | ? | 1% | 0% | 5% | -9% | 3%
CCN(CC)c1ncnnc1-c1ccccc1 | -17 | -9% | -6% | 3% | -10% | 2%
COc1ccc(C2NC(=O)NC(C)=C2C(=O)OC2CCCCC2)cc1 (stereo not drawn) | -25 | ? | 2% | 18µM* | -9% | .
Cc1nn(-c2ccccc2)c(N)c1N=Nc1cccc(S(=O)(=O)N2CCOCC2)c1 | -56* | 16µM* | 11% | ? | 2% | -24%
O=C(COc1ccc(Br)cc1Cl)NC(=O)Nc1ccc2c(c1)OCCO2 | 25 | -17% | -3% | -21% | -13% | 3%
CCOC(=O)CCNC(=O)N1CCCC(Cc2ccccc2)(C(=O)OCC)C1 (stereo not drawn) | 1 | -5% | 2% | ? | -1% | -4%
COCCN1CCN(C(=O)C2CCC(=O)N(CCc3ccccc3)C2)CC1 (stereo not drawn) | 0 | -5% | -34% | -3% | ? | 2%
CCN1C(=O)N(c2cccc3ccccc23)C(C)=CC1(C)C | 6 | 23µM* | 27% | ? | ? | 0%

Source: PubChem BioAssay
